In PubChem BioAssay (EPA / NIEHS) one finds outcome and AC50 data, which are given here for 25 molecules.

For experiment [1], the target named is Estrogen-related receptor gamma (Homo sapiens) (UniProt P62508). The experiment can be described thus: ATG_ERRg_TRANS: Attagene TRANS-FACTORIAL HepG2 Assay for human Estrogen-Related Receptor gamma (ERRg) (AID 2282977).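 Note: hits increase reporter signal over DMSO so potencies reflect activators.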 Particulars: HepG2 Attagene TRANS reporter, ERRg transactivation. In short, it runs like this:
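Exogenous NR-Gal4 chimera activity measured as reporter transcript induction after 24 h in transiently transfected HepG2 cells. RNA reverse-transcribed, PCR-amplified, 6-FAM-labelled and resolved by capillary electrophoresis; increase over DMSO baseline.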

Experiment [2] addresses Glucocorticoid receptor (Homo sapiens) (UniProt P04150). The experiment can be described thus: ATG_GR_TRANS: Attagene TRANS-FACTORIAL HepG2 Assay for human Glucocorticoid Receptor (GR) (AID 2282978).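 Note: activators score as hits since higher reporter transcript over DMSO is fitted.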 The conditions noted are these: HepG2 Attagene TRANS GR reporter, mRNA transcription. In short, it runs like this:
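Transient MRTU transfection of HepG2 (GAL4-UAS reporters, exogenous NR-GAL4 chimeras), 24 h dosing. Readout: reporter transcript via RT-PCR + capillary electrophoresis fluorescence. Positive direction vs DMSO baseline.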

For experiment [3], the target named is Bile acid receptor (Homo sapiens) (UniProt Q96RI1). The experiment can be described thus: ATG_FXR_TRANS: Attagene TRANS-FACTORIAL HepG2 Assay for Farnesoid X Receptor (FXR) (AID 2282979).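 Note: hits raise reporter mRNA above DMSO so AC50 marks FXR activation.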 The conditions noted are these: HepG2 Attagene TRANS FXR-GAL4 reporter transcription. In short, it runs like this:
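HepG2 cells were transiently transfected with GAL4-UAS reporters driven by chimeric NR-Gal4 proteins and dosed for 24 h. Reporter mRNA was quantified by RT-PCR, fluorescent labelling, HpaI digestion and capillary electrophoresis, with gain of signal scored versus DMSO.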

For experiment [4], the target named is Oxysterols receptor LXR-alpha (Homo sapiens) (UniProt Q13133). The experiment can be described thus: ATG_LXRa_TRANS: Attagene TRANS-FACTORIAL HepG2 Assay for human Liver X Receptor alpha (LXRa) (AID 2282980). The conditions noted are these: HepG2 Attagene TRANS reporter, LXRa transactivation. In short, it runs like this:
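HepG2 cells transiently transfected with GAL4-UAS reporter units for chimeric NR-Gal4 proteins, exposed to chemicals for 24 h. Reporter mRNA quantified by RT-PCR and capillary electrophoresis; gain of signal fitted relative to DMSO.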

Experiment [5] has as its target Hepatocyte nuclear factor 4-alpha (Homo sapiens) (UniProt P41235). The experiment can be described thus: ATG_HNF4a_TRANS: Attagene TRANS-FACTORIAL HepG2 Assay for human Hepatocyte Nuclear Factor 4 alpha (HNF4a) (AID 2282982). Particulars: HepG2 HNF4a transactivation reporter, mRNA readout. In short, it runs like this: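 Activity of an exogenous HNF4a–Gal4 fusion scored as induced GAL4-UAS reporter transcripts after 24 h chemical exposure of transfected human HepG2 cells. Read-out via RT-PCR with 6-FAM labelling and capillary electrophoresis; rise over DMSO baseline.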

Experiment [6] is described as follows: ATG_M_06_TRANS: Attagene TRANS-FACTORIAL HepG2 Assay for M06 Transcription Factor (Internal Marker) (AID 2282983). Particulars: HepG2 Attagene TRANS M06 internal marker reporter. In short, it runs like this:
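mRNA levels of a reporter transcript, quantified as FAM fluorescence on capillary electrophoresis, served as readout. HepG2 cells expressing exogenous GAL4-chimera reporter constructs were exposed for 24 h. Gain of signal over DMSO was evaluated.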

The target of experiment [7] is Nuclear receptor subfamily 4 group A member 2 (Homo sapiens) (UniProt P43354). The experiment is described as follows: ATG_NURR1_TRANS: Attagene TRANS-FACTORIAL HepG2 Assay for human Nuclear Receptor Related Protein 1 (NURR1) (AID 2282985). The conditions noted are these: HepG2 Attagene TRANS reporter, mRNA readout. In short, it runs like this:
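Reporter transcript induction, measured by RT-PCR with fluorescent labelling, HpaI digestion and capillary electrophoresis, after 24 hr dosing of human HepG2 cells transiently expressing an exogenous NR-Gal4 fusion with GAL4-UAS-driven reporters; DMSO as baseline.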

For experiment [8], the target named is Transcriptional activator Myb (Homo sapiens) (UniProt P10242). The experiment can be described thus: ATG_Myb_CIS: Attagene CIS-FACTORIAL HepG2 Assay for human Myeloblastosis (Myb) Proto-Oncogene Transcription Factor (AID 2282986; active = hit-call score of the fitted dose curve at least 0.9, where 1 is the maximum; inactive = score below 0.9). Particulars: HepG2 Attagene CIS-FACTORIAL Myb reporter transcription; actives raise or lower the signal. In short, it runs like this: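 HepG2, transient MRTU transfection (cis-element promoters, endogenous TF activity), 24 h compound exposure. Readout: reporter mRNA via RT-PCR, 6-FAM labeling, HpaI digest, capillary electrophoresis. Gain/loss fit vs DMSO.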

The target of experiment [9] is Oxysterols receptor LXR-beta (Homo sapiens) (UniProt P55055). The experiment can be described thus: ATG_LXRb_TRANS: Attagene TRANS-FACTORIAL HepG2 Assay for human Liver X Receptor beta (LXRb) (AID 2282981). The conditions noted are these: HepG2 Attagene TRANS GAL4-LXRb reporter, mRNA. In short, it runs like this: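 After 24 h chemical treatment of transfected HepG2 cells carrying exogenous NR-Gal4 chimeras, reporter mRNA was quantified by fluorescent RT-PCR and capillary electrophoresis; activity taken as increase over DMSO controls.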

The nature of experiment [10]: ATG_M_32_TRANS: Attagene TRANS-FACTORIAL HepG2 Assay for M32 Transcription Factor (Internal Marker) (AID 2282984).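 Note: transcript level of a background control reporter unit measured by RT-PCR and capillary electrophoresis.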 The conditions noted are these: HepG2 Attagene TRANS M32 internal marker reporter. In short, it runs like this: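 Internal background reporter in transfected HepG2: after 24 h chemical exposure, RNA reverse-transcribed, reporter cDNA amplified, fluorescently labelled and HpaI-cut, then sized by capillary electrophoresis. Gain of signal fitted against DMSO control.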

Inconclusive results are not listed. More than one record can exist for a structure, and the calls need not agree. The source made the active and inactive calls. Rule for the calls, unless noted: active = hit-call score of the fitted dose curve at least 0.9, where 1 is the maximum; inconclusive = response in the unintended direction; inactive = score below 0.9.

One may read the AC50 as the midpoint of the concentration-response curve, whichever way the signal moves.

Nuclear receptor subfamily 4 group A member 2 (Homo sapiens), sequence (P43354 whole entry, looked up, the tested form may be a part): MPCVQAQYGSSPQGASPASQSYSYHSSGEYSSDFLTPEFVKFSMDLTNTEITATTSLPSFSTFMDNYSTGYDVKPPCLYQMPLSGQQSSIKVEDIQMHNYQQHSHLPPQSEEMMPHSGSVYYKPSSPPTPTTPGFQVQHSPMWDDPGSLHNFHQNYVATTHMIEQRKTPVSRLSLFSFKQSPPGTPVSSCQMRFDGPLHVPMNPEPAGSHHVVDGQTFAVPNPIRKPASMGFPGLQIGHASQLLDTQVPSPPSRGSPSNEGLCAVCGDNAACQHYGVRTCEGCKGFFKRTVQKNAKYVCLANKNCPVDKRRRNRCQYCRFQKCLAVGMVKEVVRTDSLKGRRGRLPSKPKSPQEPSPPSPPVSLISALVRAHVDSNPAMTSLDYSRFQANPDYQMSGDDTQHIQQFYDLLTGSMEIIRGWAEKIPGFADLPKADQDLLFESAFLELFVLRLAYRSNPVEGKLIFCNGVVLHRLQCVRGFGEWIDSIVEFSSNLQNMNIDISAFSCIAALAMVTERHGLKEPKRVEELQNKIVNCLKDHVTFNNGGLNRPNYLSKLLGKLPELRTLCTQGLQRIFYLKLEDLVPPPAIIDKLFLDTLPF
Glucocorticoid receptor (Homo sapiens), sequence (P04150 whole entry, looked up, the tested form may be a part): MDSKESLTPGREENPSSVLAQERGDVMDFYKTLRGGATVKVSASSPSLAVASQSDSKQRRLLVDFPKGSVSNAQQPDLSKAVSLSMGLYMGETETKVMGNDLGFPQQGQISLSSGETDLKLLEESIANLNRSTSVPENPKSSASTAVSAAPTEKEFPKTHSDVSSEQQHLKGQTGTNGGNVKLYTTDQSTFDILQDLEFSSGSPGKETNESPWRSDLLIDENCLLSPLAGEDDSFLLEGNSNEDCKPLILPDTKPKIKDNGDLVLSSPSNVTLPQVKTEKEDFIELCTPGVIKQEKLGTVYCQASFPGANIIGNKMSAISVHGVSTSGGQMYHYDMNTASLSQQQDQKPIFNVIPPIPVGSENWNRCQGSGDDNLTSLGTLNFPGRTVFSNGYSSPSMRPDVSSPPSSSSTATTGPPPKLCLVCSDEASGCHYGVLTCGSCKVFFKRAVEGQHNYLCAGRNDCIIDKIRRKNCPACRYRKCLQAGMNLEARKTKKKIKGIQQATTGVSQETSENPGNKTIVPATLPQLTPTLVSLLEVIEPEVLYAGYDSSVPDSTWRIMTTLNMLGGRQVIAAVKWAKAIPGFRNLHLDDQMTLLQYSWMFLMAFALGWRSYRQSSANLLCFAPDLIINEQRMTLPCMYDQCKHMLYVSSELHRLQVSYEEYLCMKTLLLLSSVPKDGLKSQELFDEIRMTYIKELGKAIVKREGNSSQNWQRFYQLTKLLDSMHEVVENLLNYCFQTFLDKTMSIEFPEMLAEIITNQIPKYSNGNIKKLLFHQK
Estrogen-related receptor gamma (Homo sapiens), sequence (P62508 whole entry, looked up, the tested form may be a part): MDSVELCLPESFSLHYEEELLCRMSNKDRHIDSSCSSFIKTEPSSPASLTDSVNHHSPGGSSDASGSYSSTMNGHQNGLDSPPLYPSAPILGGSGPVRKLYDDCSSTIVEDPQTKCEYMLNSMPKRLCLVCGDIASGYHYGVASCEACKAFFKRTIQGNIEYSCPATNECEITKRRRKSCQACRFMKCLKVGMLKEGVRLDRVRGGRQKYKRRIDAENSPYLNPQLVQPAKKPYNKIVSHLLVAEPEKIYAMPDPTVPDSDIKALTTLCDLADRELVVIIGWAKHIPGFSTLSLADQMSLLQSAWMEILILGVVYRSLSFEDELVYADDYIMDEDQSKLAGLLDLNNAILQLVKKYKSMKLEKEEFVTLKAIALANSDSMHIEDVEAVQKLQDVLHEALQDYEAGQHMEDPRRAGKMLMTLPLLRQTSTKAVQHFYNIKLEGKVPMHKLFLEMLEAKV
Hepatocyte nuclear factor 4-alpha (Homo sapiens), sequence (P41235 whole entry, looked up, the tested form may be a part): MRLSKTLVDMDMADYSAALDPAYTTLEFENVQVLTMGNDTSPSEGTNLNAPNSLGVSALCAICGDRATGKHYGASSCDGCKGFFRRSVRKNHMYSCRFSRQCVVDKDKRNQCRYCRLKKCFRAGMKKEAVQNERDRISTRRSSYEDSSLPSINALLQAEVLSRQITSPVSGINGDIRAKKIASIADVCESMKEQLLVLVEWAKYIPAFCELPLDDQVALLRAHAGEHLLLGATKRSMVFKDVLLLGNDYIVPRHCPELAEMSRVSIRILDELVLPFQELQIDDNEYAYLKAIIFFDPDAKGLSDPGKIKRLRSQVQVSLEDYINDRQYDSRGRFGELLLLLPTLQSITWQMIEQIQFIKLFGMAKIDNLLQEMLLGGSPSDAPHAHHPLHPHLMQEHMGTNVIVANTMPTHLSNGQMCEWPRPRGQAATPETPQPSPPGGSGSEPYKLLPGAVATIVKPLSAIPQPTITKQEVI
Oxysterols receptor LXR-alpha (Homo sapiens), sequence (Q13133 whole entry, looked up, the tested form may be a part): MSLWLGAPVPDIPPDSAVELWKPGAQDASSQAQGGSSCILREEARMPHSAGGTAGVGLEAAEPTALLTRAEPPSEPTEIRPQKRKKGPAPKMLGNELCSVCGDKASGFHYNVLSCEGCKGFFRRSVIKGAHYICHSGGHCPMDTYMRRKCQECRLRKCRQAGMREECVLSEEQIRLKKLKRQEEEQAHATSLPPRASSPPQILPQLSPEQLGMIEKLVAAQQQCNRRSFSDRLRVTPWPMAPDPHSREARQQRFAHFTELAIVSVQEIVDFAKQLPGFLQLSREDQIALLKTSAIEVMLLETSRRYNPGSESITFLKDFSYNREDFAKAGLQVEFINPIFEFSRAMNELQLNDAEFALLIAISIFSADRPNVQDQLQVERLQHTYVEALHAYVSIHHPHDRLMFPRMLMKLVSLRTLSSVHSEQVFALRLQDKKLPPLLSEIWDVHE
Bile acid receptor (Homo sapiens), sequence (Q96RI1 whole entry, looked up, the tested form may be a part): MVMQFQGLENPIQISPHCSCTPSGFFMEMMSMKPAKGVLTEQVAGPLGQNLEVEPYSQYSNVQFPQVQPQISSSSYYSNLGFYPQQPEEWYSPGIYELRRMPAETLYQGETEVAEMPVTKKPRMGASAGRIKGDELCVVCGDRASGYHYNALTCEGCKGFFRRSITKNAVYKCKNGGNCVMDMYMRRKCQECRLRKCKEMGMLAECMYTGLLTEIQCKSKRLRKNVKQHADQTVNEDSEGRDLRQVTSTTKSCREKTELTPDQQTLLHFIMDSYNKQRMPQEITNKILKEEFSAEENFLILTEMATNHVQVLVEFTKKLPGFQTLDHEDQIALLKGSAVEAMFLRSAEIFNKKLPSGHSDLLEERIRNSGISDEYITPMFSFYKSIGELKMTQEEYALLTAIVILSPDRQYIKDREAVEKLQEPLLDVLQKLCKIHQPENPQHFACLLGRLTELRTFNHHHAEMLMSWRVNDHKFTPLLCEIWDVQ
Transcriptional activator Myb (Homo sapiens), sequence (P10242 whole entry, looked up): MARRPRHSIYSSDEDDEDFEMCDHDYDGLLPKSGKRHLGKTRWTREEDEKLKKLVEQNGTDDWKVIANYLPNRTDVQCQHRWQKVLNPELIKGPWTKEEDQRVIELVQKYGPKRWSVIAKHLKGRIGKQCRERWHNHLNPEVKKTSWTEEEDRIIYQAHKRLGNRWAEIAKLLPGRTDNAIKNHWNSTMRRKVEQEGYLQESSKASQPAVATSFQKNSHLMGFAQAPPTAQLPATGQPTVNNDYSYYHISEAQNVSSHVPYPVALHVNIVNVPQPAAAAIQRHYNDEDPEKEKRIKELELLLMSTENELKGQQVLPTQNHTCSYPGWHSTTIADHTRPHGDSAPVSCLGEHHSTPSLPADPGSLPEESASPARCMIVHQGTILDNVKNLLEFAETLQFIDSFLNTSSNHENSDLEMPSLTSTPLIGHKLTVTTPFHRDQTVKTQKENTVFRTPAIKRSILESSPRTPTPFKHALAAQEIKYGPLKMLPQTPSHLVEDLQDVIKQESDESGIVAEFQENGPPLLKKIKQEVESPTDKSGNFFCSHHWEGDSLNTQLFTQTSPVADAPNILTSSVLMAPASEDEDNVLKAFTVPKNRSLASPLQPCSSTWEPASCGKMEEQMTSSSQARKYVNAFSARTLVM
Oxysterols receptor LXR-beta (Homo sapiens), sequence (P55055 whole entry, looked up, the tested form may be a part): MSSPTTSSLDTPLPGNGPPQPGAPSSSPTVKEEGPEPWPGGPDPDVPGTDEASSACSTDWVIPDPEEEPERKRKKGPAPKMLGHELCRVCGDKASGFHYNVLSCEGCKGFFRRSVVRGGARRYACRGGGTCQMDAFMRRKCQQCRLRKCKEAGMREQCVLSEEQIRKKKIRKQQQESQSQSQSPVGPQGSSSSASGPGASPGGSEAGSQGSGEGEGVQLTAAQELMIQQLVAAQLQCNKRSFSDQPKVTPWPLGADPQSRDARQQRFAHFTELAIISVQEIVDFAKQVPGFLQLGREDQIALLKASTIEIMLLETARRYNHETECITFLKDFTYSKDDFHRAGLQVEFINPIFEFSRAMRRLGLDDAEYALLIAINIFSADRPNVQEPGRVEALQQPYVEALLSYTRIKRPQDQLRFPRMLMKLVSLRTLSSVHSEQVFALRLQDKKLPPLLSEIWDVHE

Turning to `CCCCCCOC(=O)c1ccccc1O`, the call in experiment [1], in [2], in experiment [3], in [4], in [5] and in [6] was inactive. The molecule was called inactive in experiment [7] and in [8].
In the case of `C=CC(F)(F)C(F)(F)C(F)(F)C(F)(F)C(F)(F)C(F)(F)C(F)(F)C(F)(F)F`, the molecule was classed as inactive in experiment [1], in experiment [2], in experiment [3], in [4], in experiment [9] and in [5]. The result in experiment [6], in experiment [10], in experiment [7] and in [8] was inactive.
As to `O=C(O)C(F)(F)C(F)(F)C(F)(F)F`, the outcome in [1], in experiment [2], in experiment [3], in experiment [4], in [9] and in experiment [5] was inactive. Also, the call in experiment [10], in [7] and in [8] was inactive.
In the case of `CC/C=C\CCOC(C)=O`, the call in [1], in [2], in experiment [3], in experiment [4], in [9] and in experiment [6] was inactive. For the same molecule, the outcome in experiment [10], in [7] and in [8] was inactive.
`O=C(O)C(F)(F)C(F)(F)C(F)F`: the outcome in [1], in experiment [2], in experiment [3], in experiment [4], in [9] and in experiment [5] was inactive. The call in experiment [10], in experiment [7] and in experiment [8] was inactive.
As for `O=S(=O)(OCC(F)F)C(F)(F)F`, the result in experiment [1], in [2], in [3], in experiment [4], in experiment [9] and in [6] was inactive. Moreover, the result in experiment [7] and in experiment [8] was inactive.
Regarding `FC1CC(F)(F)C(F)(F)C1(F)F` (stereo not drawn), the call in experiment [1], in experiment [2], in experiment [3], in experiment [4], in experiment [9] and in experiment [10] was inactive. The molecule was called inactive in experiment [8].
Regarding `O=C(Cl)C(F)(F)C(F)(F)C(F)(F)C(F)(F)C(F)(F)C(F)(F)C(F)(F)C(F)(F)F`, the result in [1], in experiment [2], in [3], in [5], in [6] and in experiment [10] was inactive. For the same molecule, the molecule was called inactive in [8]. The AC50 in experiment [7] is 24.9 µM (active).
On to `C#C[C@]1(O)CC[C@H]2[C@@H]3CCc4cc(OC)ccc4[C@H]3CC[C@@]21C`, for which the outcome in [1], in [2], in [3], in experiment [4], in experiment [9] and in [5] was inactive. For the same molecule, the molecule was called inactive in experiment [10] and in experiment [8].
As for `CCCCOc1ccc(N)cc1`, the outcome in [1], in experiment [3], in [4], in [9], in experiment [10] and in experiment [8] was inactive.
For the molecule `CS(C)(=O)=O`, the molecule was classed as inactive in [2], in experiment [3], in experiment [4], in experiment [6], in [10] and in experiment [7]. Moreover, the outcome in experiment [8] was inactive.
Regarding `O=C(O)C(F)(F)C(F)(F)C(F)(F)C(F)(F)C(F)(F)C(F)(F)C(F)(F)C(F)(F)Cl`, the molecule was classed as inactive in experiment [2], in experiment [3], in [4], in experiment [9], in experiment [5] and in experiment [10]. In addition, the molecule was classed as inactive in experiment [7] and in experiment [8]. Besides, the AC50 is 82.3 µM (active) in [3] and 31.2 µM (active) in [7].
Take `O=C(O)C(F)(F)C(F)(F)F`: the call in experiment [2], in experiment [3], in [4], in experiment [9], in [5] and in experiment [10] was inactive. Also, the molecule was called inactive in [7] and in experiment [8].
`CCc1ccc(C(c2ccc(CC)cc2)C(Cl)Cl)cc1`: the result in experiment [2], in experiment [3], in [9], in experiment [6], in experiment [10] and in experiment [7] was inactive. For the same molecule, in experiment [8], the molecule was classed as inactive.
Turning to `CCc1c(Br)c(Br)c(Br)c(Br)c1Br`, the call in experiment [1], in [3], in [4], in experiment [6], in experiment [10] and in experiment [8] was inactive. In experiment [7], the AC50 was 26.8 µM (active).
Regarding `FC(F)(F)C(F)(F)C(F)(F)C(F)(F)C(F)(F)C(F)(F)CC1CO1` (stereo not drawn), the outcome in experiment [2], in experiment [3], in [4], in [10] and in [8] was inactive.
Consider `CCN(CC)c1ccc2c(C)cc(=O)oc2c1`, for which the molecule was classed as inactive in experiment [2], in experiment [3], in [9], in experiment [10], in experiment [7] and in experiment [8]. The AC50 in experiment [4] was 26.2 µM (active).
In the case of `OCC(F)(F)C(F)(F)C(F)(F)F`, the molecule was called inactive in experiment [2], in [3], in experiment [4], in experiment [9], in experiment [5] and in experiment [10]. Moreover, the result in experiment [7] and in experiment [8] was inactive.
On to `O=S(=O)(O)C(F)(F)C(F)(F)C(F)(F)C(F)(F)C(F)(F)C(F)(F)C(F)(F)F`, for which the result in [2], in experiment [3], in experiment [4], in [6], in experiment [10] and in experiment [8] was inactive. Moreover, the concentration at half-maximal activity (AC50) in [8] is 160 µM (active).
As to `C=C(C)C(=O)OCCC(F)(F)C(F)(F)C(F)(F)C(F)(F)C(F)(C(F)(F)F)C(F)(F)F`, the outcome in experiment [2], in [3], in experiment [4], in [9], in experiment [6] and in [8] was inactive.
Regarding `O=C(CC(=O)C(F)(F)C(F)(F)F)C(F)(F)F`, the result in [2], in experiment [3], in experiment [4], in experiment [9], in experiment [10] and in experiment [7] was inactive. The result in experiment [8] was inactive.
Consider `CC(C)c1ccccc1N`, for which the result in experiment [1], in [5], in experiment [10], in [7] and in [8] was inactive.
As for `FC(F)(I)C(F)(F)C(F)(F)C(F)(F)I`, the outcome in experiment [1], in [4], in experiment [10], in [7] and in experiment [8] was inactive.
`O=C(O)C=C(C(F)(F)F)C(F)(F)F`: the molecule was called inactive in experiment [2], in experiment [3], in experiment [4], in experiment [9], in [5] and in [6]. The molecule was called inactive in experiment [10], in experiment [7] and in [8].
With `CC(C)=CCCC(C)CCOC(=O)C(C)C` (stereo not drawn), the result in [2], in experiment [3], in experiment [4], in experiment [5], in experiment [6] and in experiment [10] was inactive. Also, the call in experiment [7] and in experiment [8] was inactive.
